Here are results for 1 molecule from PubChem BioAssay (EPA / NIEHS).

Inconclusive results are not listed. Active and inactive are the calls of the source. How the source made its calls: active means hit-call score of the fitted dose curve at least 0.9, where 1 is the maximum; inconclusive means response in the unintended direction; inactive means score below 0.9.

The experiment can be described thus: IUF_NPC5_oligodendrocyte_differentiation_120hr: Leibniz Research Institute for Environmental Medicine (IUF) 120-hour Oligodendrocyte Differentiation Assay (NPC5) (AID 2284304).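 Further: primary human fetal neural progenitor spheres plated to migrate and differentiate.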 The procedure, abridged:
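Oligodendrocyte differentiation scored as O4-positive cells, found by CNN image analysis, as percent of Hoechst-stained nuclei in the migration area. Scoring followed 5 days of exposure of plated hNPC neurospheres differentiating in DMEM/F12 N2 medium at 37C, with compound refreshed at day 3.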

With `N[C@@H](CCC(=O)O)C(=O)O`, the molecule was classed as inactive.
